From PubChem BioAssay (NCATS) come the findings set out here.

The nature of experiment [1]: AP1 Signaling Pathway (AID 357). Further: on the % scale 0 is the no-effect control and ±100 the full control effect. The note with it: ME-180 AP-1-bla reporter, EGF-induced, beta-lactamase ratio, 5 h. Summed up: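 ME-180 cells with beta-lactamase reporter under AP-1 response element, stimulated with EC50 EGF; compounds tested in titration series, 5 h at 37 °C. CCF4 substrate added 2.5 h at room temperature; 460/530 nm emission ratio gave %activity and AC50.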

Experiment [2] concerns the target Cytochrome P450 1A2 (Homo sapiens) (UniProt P05177). The experiment is described as follows: p450-cyp1a2 (AID 410; calls by dose curve;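 further: -100% = full effect of reference inhibitor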). Conditions: recombinant CYP1A2, luciferin-ME demethylation, luminescence; series mostly up to 57 µM. Summed up: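 20nM CYP1A2 with 100uM Luciferin-ME (at Km) in 100mM KPO4; compound preincubated 10 min, NADPH regeneration added, 60 min at room temperature. Luciferin quantified by luminescence after detection reagent; normalized to 57 uM furafylline.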

Experiment [3] is described as follows: NFAT Signaling Pathway (AID 444).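 Further: carbachol stimulus at about its EC50 of 1 µM final; on the % scale 0 is the no-effect control and ±100 the full control effect.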 The note with it: Jurkat NFAT-bla M1, carbachol, beta-lactamase ratio, 5 h. An outline of the steps:
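Jurkat cells carrying an NFAT-driven β-lactamase reporter and co-transfected muscarinic M1 receptor were treated with compound plus carbachol (1 uM final, an EC50 level) for 5 h at 37 °C. CCF4 loading followed for 1 h at RT; 460/530 nm ratio gave %activity.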

Experiment [4] is described as follows: Stat Signaling Pathway (AID 446).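 Further: ME-180 cervical cancer cells given 40 pM IL-6 alongside compound; SIE-controlled beta-lactamase reporter measured as 460/530 nm FRET emission ratio; on the % scale 0 is the no-effect control and ±100 the full control effect.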 Conditions: ME-180 (cervical carcinoma) SIE beta-lactamase reporter, IL-6 stimulated, 5 h. Summed up: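 IL-6/STAT signaling read in ME-180 cells via an SIE beta-lactamase reporter. Stimulus was 40 pM IL-6 (its AC50) for 5 hrs, so both activation and inhibition register.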
For experiment [5], the target named is Mitogen-activated protein kinase 10 (Mus musculus) (UniProt Q61831). The experiment is described as follows: JNK3 AlphaScreen Assay (AID 530).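 Further: kinase came from lysate of stimulated human HepG2 cells; signal reports phosphorylation of biotinylated GST-cJun 1-79 at Ser73 with 10 µM ATP; on the % scale 0 is the no-effect control and ±100 the full control effect.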 The note with it: JNK3 lysate, c-Jun phosphorylation; series mostly up to 57.1 µM. An outline of the steps: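 Inhibitors reduce antibody binding to phosphorylated biotin-cJun, lowering AlphaScreen luminescence. Lysates from HepG2 cells pre-activated by IL-1beta plus TNF-alpha supplied JNK3; compounds were titrated.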
A general note: Bead proximity is the source of the signal in Alpha formats.

For experiment [6], the target named is 3',5'-cyclic-AMP phosphodiesterase 4B (Homo sapiens) (UniProt Q07343). The experiment in a line: qHTS Assay for Inhibitors of PDE-IV (AID 607; active means well fitted activation curve with a large enough effect in the main read-out, with a control signal flat, not every such curve was filed as active; further: % of control where 0% means no effect). The note with it: HEK293 ACTOne CNG channel cells, membrane potential fluorescence; series mostly up to 22.9 µM. Summed up: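 Live HEK293 cells with a modified cyclic nucleotide-gated (CNG) channel report intracellular cAMP via membrane-potential dye fluorescence (ex 535/em 590 nm). Endogenous PDE-IV was targeted. Compounds were tested at up to 22.9 uM final; RO 20-1724 100 uM served as control.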
(qHTS replaces the single test concentration by a dilution series.)

Experiment [7] addresses Guanine nucleotide-binding protein G(i) subunit alpha-1 (Homo sapiens) (UniProt P63096). The experiment is described as follows: qHTS Assay for Inhibitors of RGS12 GoLoco Motif Activity (Green Fluorophore) (AID 879; active means well fitted curve in the direction sought with a large enough effect; an effect the other way counts as inactive or inconclusive;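 further: 0% = labeled peptide with Gαi1 and full inhibition = labeled peptide alone without protein; negative values mean loss of peptide binding seen as reduced polarization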). Conditions: Galphai1/FITC-RGS12 GoLoco peptide, fluorescence polarization; series mostly up to 57.1 µM. Summed up: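 Fluorescence polarization assay: 50 nM Gαi1 with 10 nM FITC-labeled RGS12 GoLoco peptide in 10 mM Tris pH 7.5, 150 mM NaCl, 0.1 mM GDP, 0.05% NP40, 10 min at room temperature with compound.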

Experiment [8] is described as follows: qHTS Assay for Lipid Storage Modulators (AID 1519; calls by dose curve). The note with it: Drosophila S3 cells, BODIPY lipid droplet/cell ratio, laser cytometry, cells loaded with oleic acid; for activity change, negative = inhibition: at 25.7 µM (top of the series). An outline of the steps: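 Cells seeded at 5,000 per well were treated with compounds over a concentration series and loaded with oleic acid (400 uM, as added). Lipid droplet fluorescence (488 nm excitation, 500-530 nm channel) was read by laser-scanning cytometry and normalized to 20 uM Triacsin C.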

The target of experiment [9] is Ubiquitin carboxyl-terminal hydrolase 1 (Homo sapiens) (UniProt O94782). The experiment is described as follows: Inhibitors of USP1/UAF1: Pilot qHTS (AID 504865; active means well fitted curve in the direction sought with a large enough effect; an effect the other way counts as inactive or inconclusive;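 further: rhodamine fluorescence freed from ubiquitin-rhodamine substrate followed over time; top concentration of the series differs between compounds; on the % scale 0 is the no-effect control and ±100 the full control effect; nearly all actives have a fitted effect of over 35% in size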). Conditions: purified USP1/UAF1, Ub-rhodamine cleavage fluorescence; series mostly up to 54.9 µM. Summed up: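 In 50mM HEPES pH 7.8 containing 0.5mM EDTA, 1mM TCEP, 0.1 mg/ml BSA and 0.01% Tween-20, 1nM USP1/UAF1 is exposed to compound for 15 min, then Ub-Rho (150nM final) is added and fluorescence is read over time.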

Experiment [10] can be described thus: qHTS profiling for inhibitors of Plasmodium falciparum proliferation (AID 504749; active means well fitted curve in the direction sought with a large enough effect; an effect the other way counts as inactive or inconclusive;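 further: 0% = DMSO vehicle and full inhibition = artemisinin control; nearly all actives have a fitted effect of over 60% in size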). Conditions: P. falciparum in erythrocytes, SYBR Green DNA, 72 h, at 28.7 µM (top of the series). An outline of the steps: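 Parasite proliferation within erythrocytes, 72 h exposure. Endpoint: SYBR Green I fluorescence after overnight lysis at room temperature. Controls: 0.29 uM artemisinin, DMSO.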

For experiment [11], the target named is Glucocorticoid receptor (Homo sapiens) (UniProt P04150). The experiment in a line: GR-GFP Redistribution (AID 450;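 active means compounds whose dose series gives a full or clear partial fitted curve of increased nuclear translocation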; further: potency means the concentration at half of the fitted maximal effect). Conditions: U2OS GR-GFP nuclear translocation, laser cytometry, 2 h.
Experiment [12] shares this target. The experiment in a line: GR-EFC Redistribution (AID 451; calls by dose curve; further: potency means the concentration at half of the fitted maximal effect). The note with it: CHO-K1 GR-EFC translocation, beta-gal luminescence, 2 h. An outline of the steps: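 CHO-K1 cells stably expressing nuclear-localized β-gal enzyme acceptor and GR fused C-terminally to the enzyme donor fragment; ligand-driven nuclear translocation restores β-gal by complementation. Compounds titrated up to 46 uM final, 2 h at 37 °C; luminescence read.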

The target in experiment [13] is Cytochrome P450 3A4 (Homo sapiens) (UniProt P08684). The experiment in a line: qHTS Assay for Activators of Cytochrome P450 3A4 (AID 885; active means well fitted curve in the direction sought with a large enough effect; an effect the other way counts as inactive or inconclusive; further: nearly all actives have a fitted effect of over 65% in size). The note with it: recombinant CYP3A4, Luciferin-PPXE luminescence, 60 min; series mostly up to 57.1 µM. An outline of the steps: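 Quantitative HTS format: compounds preincubated with 20nM human CYP3A4 and Luciferin-PPXE substrate at KM, reaction started by NADPH regeneration, stopped after 60 min, luciferase luminescence read 20 min later.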

Experiment [14] has as its target Cytochrome P450 2D6 (Homo sapiens) (UniProt P10635). The experiment in a line: qHTS Assay for Inhibitors and Substrates of Cytochrome P450 2D6 (AID 891; active means well fitted curve in the direction sought with a large enough effect; an effect the other way counts as inactive or inconclusive;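 further: luciferin methyl ether substrate demethylated by CYP2D6 with NADPH regeneration; on the % scale 0 is the no-effect control and ±100 the full control effect; nearly all actives have a fitted effect of over 60% in size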). The note with it: recombinant CYP2D6, luciferin-ME EGE luminescence; series mostly up to 57.1 µM. Summed up:
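Human CYP2D6 (5 nM) with 30 uM Luciferin-ME EGE (at Km) in 100 mM KPO4, compound preincubated 10 min, then NADPH regeneration system for 60 min at room temperature. Luciferin read by luminescence; normalized to 1.43 uM quinidine.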

For experiment [15], the target named is Cytochrome P450 2C19 (Homo sapiens) (UniProt P33261). The experiment is described as follows: qHTS Assay for Inhibitors and Substrates of Cytochrome P450 2C19 (AID 899; active means well fitted curve in the direction sought with a large enough effect; an effect the other way counts as inactive or inconclusive; further: on the % scale 0 is the no-effect control and ±100 the full control effect; nearly all actives have a fitted effect of over 60% in size). The note with it: recombinant CYP2C19, luciferin-H EGE luminescence; series mostly up to 57.1 µM. Summed up:
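In 50mM KPO4, the reaction held 5nM enzyme and KM-level (10uM) Luciferin-H EGE; it ran 60 min at 37C after NADPH regeneration and a 10 min compound preincubation. Luminescence values were scaled to 57uM ketoconazole as complete inhibition.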

Experiment [16] in a line: Confirmation and Secondary Assay for Modulators of Hemoglobin Beta Chain Splicing at IVS2 705 locus (AID 930; active means well fitted curve in the direction sought with a large enough effect; an effect the other way counts as inactive or inconclusive;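 further: HeLa cells stably expressing the EGFP-705 splicing reporter; GFP fluorescence per well restored by corrected splicing of the IVS2-705 intron in EGFP; % of control where 0% means no effect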). The note with it: HeLa EGFP-705 splicing reporter, GFP fluorescence, 48 h; series mostly up to 38.3 µM. An outline of the steps:
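HeLa EGFP-705 reporter; 500 cells/well, o/n 37C 5% CO2; cpd 2 d; 488 ex/500-520 em laser scan; total peak GFP intensity/well. Ref: 500 nM […] antisense PNA.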

Where [17] appears, read: at 7.69 µM (top of the series) unless noted.
The mark [18] stands for this setting: measured here: cell count channel max response.
[19] abbreviates: measured here: lipid channel max response.

Values joined by “and” are separate entries in the source; they are usually repeats but may differ in a detail not shown here. Identical values can stand only once. Inconclusive results are not listed. Active and inactive are the calls of the source. Unless noted, the call rests on the fitted dose curve; in most records, active means well fitted curve in either direction with a large enough effect (not every such curve was filed as active); inconclusive means small, poorly fitted or top-dose-only effect, or another doubt; inactive means flat fitted curve, though single readings scatter.

Sequence of 3',5'-cyclic-AMP phosphodiesterase 4B (Homo sapiens) (Q07343 whole entry, looked up): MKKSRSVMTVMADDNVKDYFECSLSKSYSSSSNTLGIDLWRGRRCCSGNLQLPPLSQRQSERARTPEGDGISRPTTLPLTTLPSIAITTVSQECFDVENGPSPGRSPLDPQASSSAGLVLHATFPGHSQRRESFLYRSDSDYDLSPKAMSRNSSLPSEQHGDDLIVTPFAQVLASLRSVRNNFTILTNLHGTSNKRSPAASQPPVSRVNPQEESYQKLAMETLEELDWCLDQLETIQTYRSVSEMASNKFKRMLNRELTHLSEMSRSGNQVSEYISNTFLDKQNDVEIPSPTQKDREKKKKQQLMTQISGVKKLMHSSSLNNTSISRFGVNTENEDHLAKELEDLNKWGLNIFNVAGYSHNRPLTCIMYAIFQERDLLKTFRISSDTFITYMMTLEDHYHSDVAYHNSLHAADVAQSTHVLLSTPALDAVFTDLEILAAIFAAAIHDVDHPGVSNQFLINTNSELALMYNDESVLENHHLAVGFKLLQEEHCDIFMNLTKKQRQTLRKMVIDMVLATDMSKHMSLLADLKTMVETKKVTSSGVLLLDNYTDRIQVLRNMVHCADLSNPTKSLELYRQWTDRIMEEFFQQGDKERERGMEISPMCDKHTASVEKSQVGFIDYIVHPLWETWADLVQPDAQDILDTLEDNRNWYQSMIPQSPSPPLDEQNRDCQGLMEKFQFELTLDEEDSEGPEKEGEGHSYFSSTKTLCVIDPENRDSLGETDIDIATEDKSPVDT
Sequence of Guanine nucleotide-binding protein G(i) subunit alpha-1 (Homo sapiens) (P63096 whole entry, looked up): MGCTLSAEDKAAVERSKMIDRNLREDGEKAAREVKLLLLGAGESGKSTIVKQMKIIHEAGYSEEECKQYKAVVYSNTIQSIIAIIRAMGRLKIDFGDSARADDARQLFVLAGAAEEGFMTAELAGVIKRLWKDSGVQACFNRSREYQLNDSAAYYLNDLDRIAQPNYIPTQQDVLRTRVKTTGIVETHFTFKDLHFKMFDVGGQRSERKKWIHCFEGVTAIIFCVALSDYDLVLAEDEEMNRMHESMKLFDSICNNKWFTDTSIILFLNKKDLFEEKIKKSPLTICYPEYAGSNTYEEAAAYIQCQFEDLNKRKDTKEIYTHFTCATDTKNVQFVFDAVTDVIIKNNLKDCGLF
Sequence of Cytochrome P450 1A2 (Homo sapiens) (P05177 whole entry, looked up): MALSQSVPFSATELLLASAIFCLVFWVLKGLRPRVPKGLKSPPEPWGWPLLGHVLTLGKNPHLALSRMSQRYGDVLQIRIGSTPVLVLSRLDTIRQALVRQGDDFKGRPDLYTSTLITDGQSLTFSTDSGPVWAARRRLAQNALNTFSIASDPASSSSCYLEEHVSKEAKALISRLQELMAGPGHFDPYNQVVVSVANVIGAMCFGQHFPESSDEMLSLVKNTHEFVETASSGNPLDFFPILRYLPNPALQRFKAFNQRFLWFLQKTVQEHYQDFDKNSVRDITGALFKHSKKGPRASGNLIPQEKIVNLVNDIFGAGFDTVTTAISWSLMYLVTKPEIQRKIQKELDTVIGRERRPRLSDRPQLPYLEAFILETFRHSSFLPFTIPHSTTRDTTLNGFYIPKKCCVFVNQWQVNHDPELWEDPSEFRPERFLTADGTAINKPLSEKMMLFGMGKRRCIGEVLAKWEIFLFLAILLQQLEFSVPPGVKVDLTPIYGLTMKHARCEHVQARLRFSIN
Sequence of Ubiquitin carboxyl-terminal hydrolase 1 (Homo sapiens) (O94782 whole entry, looked up): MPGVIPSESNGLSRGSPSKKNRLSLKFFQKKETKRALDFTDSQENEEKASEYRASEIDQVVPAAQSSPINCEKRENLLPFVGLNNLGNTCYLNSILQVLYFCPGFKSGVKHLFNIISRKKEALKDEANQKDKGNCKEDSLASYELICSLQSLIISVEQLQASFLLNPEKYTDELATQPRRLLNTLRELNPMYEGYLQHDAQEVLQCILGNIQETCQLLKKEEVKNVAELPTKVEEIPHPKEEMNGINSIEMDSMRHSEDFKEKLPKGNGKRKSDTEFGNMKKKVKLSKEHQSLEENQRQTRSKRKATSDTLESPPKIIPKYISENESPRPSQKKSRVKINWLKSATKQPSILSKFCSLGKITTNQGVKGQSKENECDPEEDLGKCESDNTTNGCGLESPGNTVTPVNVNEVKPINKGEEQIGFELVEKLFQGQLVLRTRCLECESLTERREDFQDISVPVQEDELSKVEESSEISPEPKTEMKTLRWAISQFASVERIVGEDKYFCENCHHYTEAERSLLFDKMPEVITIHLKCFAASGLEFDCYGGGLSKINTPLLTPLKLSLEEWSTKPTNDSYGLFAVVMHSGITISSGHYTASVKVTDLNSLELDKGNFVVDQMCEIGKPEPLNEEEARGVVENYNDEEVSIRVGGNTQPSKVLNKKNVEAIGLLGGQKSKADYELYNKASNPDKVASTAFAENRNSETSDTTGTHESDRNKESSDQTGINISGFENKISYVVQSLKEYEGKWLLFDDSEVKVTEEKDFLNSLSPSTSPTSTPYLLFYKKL
Sequence of Glucocorticoid receptor (Homo sapiens) (P04150 whole entry, looked up, the tested form may be a part): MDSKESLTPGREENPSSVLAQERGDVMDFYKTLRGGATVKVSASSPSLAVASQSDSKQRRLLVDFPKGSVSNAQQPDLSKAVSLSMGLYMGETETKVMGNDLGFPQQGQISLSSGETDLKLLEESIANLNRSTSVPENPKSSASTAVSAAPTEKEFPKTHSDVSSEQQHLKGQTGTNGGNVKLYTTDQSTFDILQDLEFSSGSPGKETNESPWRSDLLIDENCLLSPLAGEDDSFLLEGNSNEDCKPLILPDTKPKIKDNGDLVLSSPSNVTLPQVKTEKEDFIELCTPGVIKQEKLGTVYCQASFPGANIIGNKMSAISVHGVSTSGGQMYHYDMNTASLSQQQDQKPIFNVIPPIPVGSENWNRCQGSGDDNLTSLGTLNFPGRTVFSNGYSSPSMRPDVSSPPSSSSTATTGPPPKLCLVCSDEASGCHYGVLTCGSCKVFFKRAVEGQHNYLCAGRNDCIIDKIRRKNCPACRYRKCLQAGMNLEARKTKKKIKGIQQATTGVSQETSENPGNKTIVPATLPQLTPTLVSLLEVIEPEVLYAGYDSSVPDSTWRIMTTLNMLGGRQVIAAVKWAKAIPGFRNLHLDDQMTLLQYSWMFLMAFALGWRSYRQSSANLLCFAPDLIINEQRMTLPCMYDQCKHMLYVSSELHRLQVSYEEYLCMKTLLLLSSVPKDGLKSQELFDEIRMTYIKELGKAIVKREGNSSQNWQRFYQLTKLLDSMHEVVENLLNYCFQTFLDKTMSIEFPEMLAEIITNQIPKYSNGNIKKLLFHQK
Sequence of Cytochrome P450 2C19 (Homo sapiens) (P33261 whole entry, looked up): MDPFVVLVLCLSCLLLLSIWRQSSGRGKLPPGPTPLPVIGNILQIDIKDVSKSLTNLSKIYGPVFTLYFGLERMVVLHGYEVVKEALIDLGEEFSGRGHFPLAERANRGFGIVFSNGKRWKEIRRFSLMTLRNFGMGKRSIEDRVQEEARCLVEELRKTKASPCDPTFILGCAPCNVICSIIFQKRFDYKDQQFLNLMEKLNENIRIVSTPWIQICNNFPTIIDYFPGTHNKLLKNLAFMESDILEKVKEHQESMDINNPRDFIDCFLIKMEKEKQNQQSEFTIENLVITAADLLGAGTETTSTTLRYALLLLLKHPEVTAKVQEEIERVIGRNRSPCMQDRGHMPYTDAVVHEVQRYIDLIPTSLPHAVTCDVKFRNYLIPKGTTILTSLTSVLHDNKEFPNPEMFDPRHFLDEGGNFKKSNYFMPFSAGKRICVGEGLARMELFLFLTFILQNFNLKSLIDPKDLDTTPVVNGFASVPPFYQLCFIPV
Sequence of Cytochrome P450 3A4 (Homo sapiens) (P08684 whole entry, looked up): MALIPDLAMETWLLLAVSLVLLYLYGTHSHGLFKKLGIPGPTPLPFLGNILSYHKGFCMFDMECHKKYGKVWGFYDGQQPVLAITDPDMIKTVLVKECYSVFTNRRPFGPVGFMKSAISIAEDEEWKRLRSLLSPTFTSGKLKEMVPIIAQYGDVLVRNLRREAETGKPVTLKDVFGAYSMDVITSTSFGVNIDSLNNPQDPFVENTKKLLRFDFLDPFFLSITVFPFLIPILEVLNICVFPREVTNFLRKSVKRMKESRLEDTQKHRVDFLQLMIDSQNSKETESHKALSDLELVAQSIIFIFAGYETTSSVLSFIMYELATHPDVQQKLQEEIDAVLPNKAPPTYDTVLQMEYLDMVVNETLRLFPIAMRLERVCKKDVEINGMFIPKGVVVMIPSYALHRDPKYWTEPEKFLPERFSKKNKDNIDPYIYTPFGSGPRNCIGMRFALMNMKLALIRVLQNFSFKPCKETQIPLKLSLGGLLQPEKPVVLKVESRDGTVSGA
Sequence of Cytochrome P450 2D6 (Homo sapiens) (P10635 whole entry, looked up): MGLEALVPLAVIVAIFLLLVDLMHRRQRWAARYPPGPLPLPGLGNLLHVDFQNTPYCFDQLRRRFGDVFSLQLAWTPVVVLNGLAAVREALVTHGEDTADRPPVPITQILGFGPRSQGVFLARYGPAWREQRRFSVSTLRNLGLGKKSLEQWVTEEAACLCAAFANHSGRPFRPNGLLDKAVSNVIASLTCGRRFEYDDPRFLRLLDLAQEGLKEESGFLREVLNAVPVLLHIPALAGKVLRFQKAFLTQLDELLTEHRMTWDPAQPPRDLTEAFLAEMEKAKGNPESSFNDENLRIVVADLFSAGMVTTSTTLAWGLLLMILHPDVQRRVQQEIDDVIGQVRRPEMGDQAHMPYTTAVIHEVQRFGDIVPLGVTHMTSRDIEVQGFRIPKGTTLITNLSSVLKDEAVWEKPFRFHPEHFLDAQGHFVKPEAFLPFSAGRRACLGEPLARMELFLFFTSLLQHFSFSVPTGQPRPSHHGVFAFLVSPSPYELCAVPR

Take `CC(C)NC[C@H](O)c1cc(O)cc(O)c1`: the activity change, negative = inhibition in [1] (at 17.2 µM (top of the series)) is -17.9% (inactive); in [1] (at 38 µM (top of the series)), -18.1% (inactive); in [3] (at 17.2 µM (top of the series)), -4.38% (inactive); in [3] (at 38 µM (top of the series)) it was 2.58% (inactive); in experiment [8], -2.07% (inactive). The Potency result in experiment [2], in experiment [5], in [6], in [7] and in experiment [9] was “inactive” each time. The activity, negative = inhibition was 14.6% [at 17.2 µM] (inactive) in experiment [4] (setting [17]), 15.2% (inactive) in experiment [10] (parasite line A) and 4.36% (inactive) in experiment [10] (parasite line B). In addition, the results for the max response in experiment [8] (setting [18]) and in experiment [8] (setting [19]) were 14.3% and 12.4%, respectively.
For `CCn1cc(C(=O)O)c(=O)c2cc(F)c(N3CCN[C@@H](C)C3)c(F)c21`, the activity change, negative = inhibition is -0.628% (inactive) in [1] (at 17.2 µM (top of the series)); 12.1% (inactive) in experiment [1] (at 38 µM (top of the series)); -8.67% (inactive) in experiment [3] (at 17.2 µM (top of the series)); -2.78% (inactive) in [3] (at 38 µM (top of the series)); -0.691% (inactive) in experiment [8]. The Potency result in experiment [2], in experiment [5], in experiment [6], in experiment [7] and in experiment [9] was “inactive” in each case. Further, the activity, negative = inhibition was 9.73% (inactive) in experiment [4] (at 17.2 µM (top of the series)), 26.7% (inactive) in experiment [4] (at 38 µM (top of the series)), 5.09% (inactive) in [10] (parasite line A) and 0.537% (inactive) in experiment [10] (parasite line B). The Potency in experiment [11] is > 46 µM (inactive) and > 20.6 µM (inactive); in [12] it was > 46 µM (inactive) and > 20.6 µM (inactive). The max response in experiment [8] (setting [18]) was -2.23%; in [8] (setting [19]), -3.89%.
Consider `C[C@@](N)(Cc1ccc(O)c(O)c1)C(=O)O`, for which the activity change, negative = inhibition was 0.401% (inactive) in [1] (at 17.2 µM (top of the series)); 5.17% (inactive) and -4.03% (inactive) in experiment [1] (at 38 µM (top of the series)); -8.05% (inactive) in [3] (at 17.2 µM (top of the series)); 7.56% (inactive) and -10% (inactive) in experiment [3] (at 38 µM (top of the series)); -1.42% (inactive) in experiment [8]. The Potency result in experiment [2], in [5], in [6], in experiment [7], in experiment [13] and in experiment [14] was “inactive” each time. Further, the Potency entry in experiment [15] and in experiment [9] was “inactive” throughout. The activity, negative = inhibition in experiment [4] (at 17.2 µM (top of the series)) was 0.151% (inactive); in [4] (at 38 µM (top of the series)), -17.9% (inactive) and -0.208% (inactive). In addition, in experiment [16], the call was inactive. Moreover, the values for the max response in experiment [8] (setting [18]) and in [8] (setting [19]) were 6.8% and -7.65%, respectively.
On to `C[C@@H](C[N+](C)(C)C)OC(N)=O`, for which the activity change, negative = inhibition in experiment [1] (at 17.2 µM (top of the series)) is 2.54% (inactive); in experiment [1] (at 38 µM (top of the series)), 13.3% (inactive); in experiment [3] (at 17.2 µM (top of the series)), 9.21% (inactive); in [3] (at 38 µM (top of the series)), 17.1% (inactive); in [8] it was -1.39% (inactive). For the same compound, the Potency result in [2], in experiment [5], in experiment [6], in [7] and in experiment [9] was “inactive” throughout. For the same compound, the activity, negative = inhibition in [4] (setting [17]) is -3.42% [at 17.2 µM] (inactive). Besides, the Potency in experiment [11] is > 46 µM (inactive) and > 20.6 µM (inactive); in experiment [12] it was > 46 µM (inactive) and > 20.6 µM (inactive). Besides, the max response in experiment [8] (setting [18]) is -0.356%; in experiment [8] (setting [19]), -3.27%.
